Screen size: about 85,000 compounds; about 440 (0.52%) showed an effect of 50% or more. Shown is part of a subset that was picked to be rich in strong results.
Experiment: In vitro enzyme assay to detect hydrolysis of chlorophenol red-beta-D-[…] directly proportional to the number of Toxoplasma stably expressing beta-galactosidase
Format: functional, organism-based, Toxoplasma gondii
Parameters: scale not given: in the data most compounds retested in dose-response had high values

Row | SMILES | Percent Effect (50 µM) [%] | Percent Effect (10 µM) [%]
1 | NCCNc1ccc2ccccc2n1 | -5.159 | 
2 | COc1cccc(CO)c1C | -13.36 | 
3 | COc1cccc2c1N(CC(=O)N1CCC1)CCC2 | -0.7135 | 
4 | O=C(O)C(F)(F)F.O=C([C@@H]1CCO[C@@H]2CCN(Cc3ccc(F)cc3)C[C@H]21)N1CCCCO1 |  | 73.44
5 | CCC1=NC(SCC(=O)c2ccc(Cl)cc2)c2cc(CC)sc2N1 (centres undefined) |  | 23.77
6 | CN1C(=O)[C@H]2CN(Cc3cccc(Cl)c3F)C[C@H]2C1=O | -8.035 | 
7 | NC1CCN(Cc2ccccc2)C1=O (centres undefined) | 57.3 | 
8 | COc1ccc(N2CCCN(CC(=O)N3CCNC(=O)C3)CC2)cc1 |  | -0.2401
9 | Cc1ncc(CN2CCCC2)c2cc(C(=O)c3ccc(Br)cc3)oc12.Cl |  | 24.27
10 | CN(C)c1ncc2c(n1)CCCC2NC(=O)C1CC1 (centres undefined) |  | 7.926
11 | CN(C)S(=O)(=O)N(CCCO)c1ccccc1Br | -12.8 | 
12 | CNC(=O)NC(=O)CSc1ccccc1F | -1.003 | 
13 | Cc1cc(=O)cc(C(=O)NCCCc2ccncc2)o1 | 15.6 | 
14 | OCCNCCNCc1ccc(-c2cccc(Cl)c2)o1 | 71.47 | 
15 | CCCc1ccc(C(=O)N2CCC(N)CC2)cc1 | -1.427 | 
16 | NCC(C(=O)N1CCC2(CCC2)C1)c1ccccc1 (centres undefined) | 20.55 | 
17 | CCN(CC)C(=O)c1ccccc1N(C)S(C)(=O)=O | -4.295 | 
18 | N#CCCN(CCC#N)Cc1ccc(Br)c2cccnc12 |  | 11.15
19 | O=C(NCCNc1ncccn1)C1CC(=O)N(Cc2ccccc2)C1 (centres undefined) |  | 14.32
20 | CCCC(=O)N(C)C1CCN(C)CC1 | 4.372 | 
21 | COc1ccc(OCCc2sc(C3(O)CCCNCC3)nc2C)cc1.Cl (centres undefined) |  | 31.45
22 | CC1CCN(CC(N)=O)CC1 | -12.83 | 
23 | OCCOc1ccc(NCc2cccnc2)cn1 |  | 0.5408
24 | CNc1cc(OC)ccn1 | -16.02 | 

Row | SMILES | Percent Effect (50 µM) [%] | Percent Effect (10 µM) [%]
25 | Cn1cc(N)c(C(F)(F)F)n1 | -8.221 | 
26 | CCNc1ncc2c(n1)CN(c1cccc(OC)c1)C2=O |  | 76.16
27 | COc1ccc(Cl)cc1C(=O)NCc1cnn(C)c1C |  | -4.944
28 | CC(CCN)CCO (centres undefined) | 29.53 | 
29 | CC(C)OCCN1CCC(O)CC1 | 2.889 | 
30 | Nc1cc(-c2c[nH]nc2C2CCN(C(=O)C3CCCC3)C2)ccn1 (centres undefined) |  | 5.055
31 | Cn1cc(CN2CCn3cc(Cn4cccn4)nc3C2)cn1.O=C(O)C(F)(F)F |  | 96.45
32 | COCCN(CC(=O)N(C)C)c1ncccn1 | 1.212 | 
33 | O=C(N1CCOCC1)[C@@]12CCO[C@@H]1CCN(C1CCC1)C2.O=C(O)C(F)(F)F |  | 41.32
34 | CCOC(=O)N1CCN(C(=O)c2onc(C)c2Cl)CC1 | 1.461 | 
35 | CNC(=O)CN1CCCC(CO)(CCCOC)C1 (centres undefined) | 5.203 | 
36 | CCN1CCCC1CNS(=O)(=O)CCCC#N (centres undefined) | -20.61 | 
37 | CCC(Nc1cccc(OCC(F)(F)F)c1)C(N)=O (centres undefined) | -6.008 | 
38 | CCCNC(=O)c1cc(-c2cnc(N3CCCC3)nc2)cn1C |  | 59.81
39 | O=C(N1CCOCC1)[C@@]12CCO[C@@H]1CCN(C1CCOCC1)C2.O=C(O)C(F)(F)F |  | 86.48
40 | N[C@@H]1CCC[C@@H](Oc2ccc(F)cc2Oc2ccccc2)[C@@H]1O |  | 2e-14
41 | CC(C)c1ccc(C(CN)N2CCc3sccc3C2)cc1 (centres undefined) |  | 87.38
42 | COc1ccc2c(c1)CCCC2N (centres undefined) | 9.435 | 
43 | O=C1CC[C@@H](CO)N1 | -0.2195 | 
44 | CCn1cc(CN(C)S(=O)(=O)c2cnn(C)c2)cn1 |  | 10.44
45 | Cc1cccc(C2CCCN2)n1 (centres undefined) | -3.572 | 
46 | O=C(OCC(F)(F)F)c1cccnc1 | -11.21 | 
47 | CC(OCCCNC(=O)c1cccnc1O)c1ccccc1 (centres undefined) |  | 39.02
48 | COc1ccc(F)cc1C(=O)N1CCC(CN)CC1 | -0.7009 | 

Row | SMILES | Percent Effect (50 µM) [%] | Percent Effect (10 µM) [%]
49 | OC1(CNCCOCc2ccc(Cl)cc2)CCCNC1 (centres undefined) | 57.1 | 
50 | CN(C)CCCNCCC(c1ccccc1)C1CCOC(C)(C)C1.O=C(O)C(=O)O (centres undefined) |  | 13.16
51 | CCCN(CCOC)CC(=O)N(C)C | 8.072 | 
52 | Cn1ncc2c(N3CCC3)nc(-c3ccncc3)nc21 |  | -3.528
53 | Cn1cc(NC(=O)CSc2nccn2C)cn1 | 23.13 | 
54 | CC(C)c1cc(=O)[nH]c(C(C)(C)N)n1.Cl |  | 21.75
55 | O=C(NCCCn1cccn1)N1CCSCC1 | 12.95 | 
56 | CCCc1cc(=O)[nH]c(-n2nc(C3CC3)cc2N)n1 |  | 94.33
57 | CCOC(CNC(=O)c1ccnn1C)c1ccccc1 (centres undefined) | -0.4622 | 
58 | Cn1ncnc1CCNc1cc(C2CC(N)C2)ncn1 (centres undefined) | 22.67 | 
59 | Cc1cccc(CN(CCO)Cc2nccn2C)n1 | 18.88 | 
60 | COCC(=O)Nc1c[nH]nc1C1CCCNC1 (centres undefined) | -10.17 | 
61 | NC1CCCN(Cc2ccccc2)C1=O (centres undefined) | 3.99 | 
62 | Cc1cc(C)nc(NC(=O)c2ccncc2)c1 | 31.27 | 
63 | CC(C)c1cc(=O)[nH]c(-n2nc(C3CC3)cc2N)n1 |  | 94.68
64 | COc1ccc(C)cc1CNC(=O)C1=NN(c2ccccc2)C(=O)CN1 |  | 14.43
65 | CC(C)(C)c1cc(NC(=O)CN2CCC(O)CC2)on1 | -5.429 | 
66 | CCCc1nc(NCCCn2ccnc2)c2c(n1)c(C)nn2CC |  | 67.95
67 | CNC(=O)[C@@H]1CSCN1c1ccc(C(F)(F)F)cn1 | 98.68 | 
68 | NCCC(=O)N1CCCC(CCc2ccc(F)cc2)C1 (centres undefined) | 62.64 | 
69 | CN(CCN)S(=O)(=O)c1cccs1 | -2.794 | 
70 | CCc1nc2ccccc2c(=O)n1CC1(O)CCN(C(=O)C2CC2)CC1.Cl |  | 0.3648
71 | Cc1cc(C(=O)NCc2cccn2C)nn1C |  | 1.66
72 | O=C(NCCCN1CCCCC1)c1ccc(-n2ccc3ccccc32)s1 |  | 79.49

Row | SMILES | Percent Effect (50 µM) [%] | Percent Effect (10 µM) [%]
73 | CCOc1ccc(NC(=O)[C@H](C)N(C)C)cc1CO | 1.908 | 
74 | O=C(O)C1CCCN1c1nc(-c2ccc(Cl)cc2)cc(C(F)(F)F)n1 (centres undefined) |  | 8.669
75 | COCC(C)S(=O)(=O)N1CCCCC1 (centres undefined) | 6.357 | 
76 | Cc1nc2cc(C3CCN(Cc4ccccc4F)C3)nn2c(O)c1C (centres undefined) |  | 15.76
77 | Cn1nccc1C(=O)Nc1cnn(CC(F)(F)F)c1 | -29.38 | 
78 | Cn1cc(CN(C(=O)c2ccc(N)nc2)C2CC2)cn1 | 96.08 | 
79 | O=C(CSCC(=O)NC1CC1)Nc1ccccc1 | 16.41 | 
80 | CCS(=O)(=O)NCCCN(C)C1CCSC1 (centres undefined) | -2.223 | 
81 | NCC1(NS(=O)(=O)c2cccc3nonc23)CCCC1 | -3.738 | 
82 | Cc1nscc1C(=O)OCCC(=O)NC(C)C | -12.79 | 
83 | CCc1nc(C2CCCN2CC(=O)NCCc2ccsc2)no1 (centres undefined) |  | 89.95
84 | CCC(C)(CC)NC(=O)Nc1cnn(CCOC)c1 | -4.406 | 
85 | CCN1CCN(c2nnc(-c3ccccn3)s2)CC1 | 1.346 | 
86 | CC(C)NC(=O)CNCc1ccc(Br)o1 | 0.3067 | 
87 | Cn1nc(CNC(=O)C2CC2)cc1C1CC1 |  | -6.984
88 | OC[C@H]1CCCN1c1nccc(-c2c[nH]nc2C2CCCCC2)n1 |  | 54.25
89 | COC(=O)Cc1cccc(NC(=O)CC2CC2)n1 | 2.915 | 
90 | Cn1nnnc1SCCNC(=O)c1cc(Cl)ccc1F | 98.81 | 
91 | Cc1ccoc1C(=O)NC1CCN(Cc2ccccc2F)CC1 |  | -8.886
92 | CN(CCCC1CCCO1)C(=O)c1cccc(N)n1 (centres undefined) | 1.142 | 
93 | CCCn1ncc(-c2ccnc(NC3CCSC3)n2)c1C (centres undefined) |  | 16.2
94 | CC(=O)Nc1ncc(S(=O)(=O)Nc2ccccc2F)s1 |  | 61.48
95 | O=C1CCc2ccccc2N1Cc1ncccn1 | 0.3291 | 
96 | CC(=O)Nc1cccc([C@H]2C[C@@H](NC(C)=O)CCO2)c1 |  | -4.369

Row | SMILES | Percent Effect (50 µM) [%] | Percent Effect (10 µM) [%]
97 | COCCNc1nc(-c2ccc(S(N)(=O)=O)cc2)cs1 | 33.23 | 
98 | O=C1CC(C(=O)N2CCOC3(CCCC3)C2)CCN1 (centres undefined) | -8.974 | 
99 | C=C(C)CNc1nc2nonc2nc1NCCOC | 14.38 | 
100 | CN(C)CCNCCC(Cc1ccccc1)C1CCOC(C)(C)C1.O=C(O)C(=O)O (centres undefined) |  | 9.919
101 | Cc1cc(F)cc(S(=O)(=O)NCCN)c1 | -4.306 | 
102 | CC(=O)N1CCN(c2nccn2C)CC1 | 15.57 | 
103 | CCc1ccc(CN2CCCn3c(nc(Cn4ccnc4)cc3=O)C2)o1.O=C(O)C(F)(F)F.O=C(O)C(F)(F)F |  | 1.534
104 | NCc1cnn(-c2ccc(F)cc2)c1 | 4.484 | 
105 | CCOc1cc(CNCc2ccccn2)ccc1O | 12.08 | 
106 | CC1(C)CC(n2cccn2)C(C)(C)O1 (centres undefined) | 95.21 | 
107 | CCC(OC)C(=O)N1CC(Oc2ccccc2F)C1 (centres undefined) | -7.864 | 
108 | COCCc1noc(C2CCN(CC(N)=O)CC2)n1 | 1.681 | 
109 | NC(=O)c1ccc(NC(=O)CCN2CC(O)C2)cc1 | -17.28 | 
110 | Cc1noc(CCCNC(=O)c2ccon2)n1 | 62.73 | 
111 | CCn1ccnc1C1CCCN(CCC(N)=O)C1 (centres undefined) | 24 | 
112 | COCCNc1cc(C)nn2cnnc12 |  | 70.24
113 | Cn1nccc1C(=O)NC1Cc2ccccc2C1 | 4.859 | 
114 | Cc1nn(C)c2c(=O)n(Cc3ccc(C#N)cc3)nnc12 |  | 39.12
115 | N[C@H]1CN(CC(=O)N2CCCCC2)C[C@@H]1C1CC1 | 3.394 | 
116 | O=C(Nc1cnccn1)c1ccc(F)cn1 | 3.391 | 
117 | CS(=O)(=O)CCn1ccnc1-c1ccc(Cl)s1 | -2.415 | 
118 | O=C(N1CCOCC1)[C@@]12CCO[C@@H]1CCN(C1CCCCC1)C2.O=C(O)C(F)(F)F |  | -8.917
119 | O=C1NC(c2cc[nH]n2)Nc2ncccc21 (centres undefined) | -9.997 | 
